# Hit rate of the full screen: of about 100,000 compounds, about 770 (0.77%) were called active. The full list was thinned out, with actives kept by preference. Unmarked numbers belong to inactive results. No stated cut-off is given here; in the data, active means inhibition above about 50%; inactive means the rest.
# Molecular target: Gag-Pol polyprotein (Human immunodeficiency virus type 1 group M subtype B (isolate HXB2)) (UniProt P04585)
# Experiment: RNase H inhibition, HIV 1 Gag Pol polyprotein, FRET biochemical assay, screening (AID 372)
# Settings: HIV-1 RT RNase H, FRET RNA/DNA substrate fluorescence; at 10 µM; stronger effect = higher value
row,Structure (SMILES),inhibition
1,COc1ccc(C(=O)NC(NC(=O)c2ccc(OC)c(OC)c2)c2ccc(Br)cc2)cc1OC,6%
2,CC(c1ccccc1)C1CC(=O)N(c2ccc(I)cc2)C1=O (centres undefined),54% (active)
3,Cc1ccc(NC(=O)CN(c2ccc(Br)cc2)S(=O)(=O)c2ccccc2)cc1Cl,7%
4,O=c1c(O)c(-c2ccc3c(c2)OCO3)oc2ccccc12,0%
5,O=C(N/N=C/c1ccc(Cl)c([N+](=O)[O-])c1)c1ccc(O)c(O)c1,53% (active)
6,Cc1ccccc1Nc1ncc(-c2ccc3ccccc3c2)s1,22%
7,O=C1C(=O)N(c2cccnc2)C(c2ccc(F)cc2)/C1=C(\O)c1ccc(Cl)cc1 (centres undefined),2%
8,CCN(CC)CCCCCCOc1ccccc1OC,8%
9,CC1CC(N(C(=O)c2ccc(Cl)cc2)c2ccccc2)c2ccccc2N1 (centres undefined),10%
10,O=C1C(=O)N(c2ccc(Br)cn2)C(c2ccccc2[N+](=O)[O-])/C1=C(/O)c1ccccc1 (centres undefined),4%
11,COC(=O)C1=C(C)N(Cc2ccccc2)C(=O)/C1=C\c1c(Cl)cccc1Cl,47%
12,Cc1c(C(=O)Oc2ccc3c(c2)C(C)CC(C)(C)N3)cccc1[N+](=O)[O-] (centres undefined),21%
13,O=C(COc1ccccc1)Nc1ccccc1C(=O)Nc1ccc(C(=O)O)cc1,1%
14,COc1ccc(-c2cc(C(=O)NCc3ccco3)c3ccccc3n2)cc1,14%
15,O=C(Nc1ccccc1Cl)c1ccc(N2C(=O)c3ccccc3C2=O)cc1,16%
16,CC1=C(C(=O)OCCc2ccccc2)C(c2ccc(O)cc2)C2=C(CCCC2=O)N1 (centres undefined),2%
17,Cc1ccc(-c2nc3ccccc3s2)cc1NC(=O)c1ccc(Cl)c([N+](=O)[O-])c1,3%
18,Cc1ccccc1OCCOc1ccccc1/C=c1\sc2nc3ccccc3n2c1=O,9%
19,COc1ccc(C(=O)Nc2ccc(S(=O)(=O)Nc3ncccn3)cc2)cc1OC,0%
20,O=C(N/N=C/c1cc([N+](=O)[O-])ccc1Cl)c1ccc(O)c(O)c1,63% (active)
21,O=C(Nc1ccc2oc(-c3ccccc3)nc2c1)c1ccc([N+](=O)[O-])o1,6%
22,COc1ccc(C(=O)Nc2ccc3nn(-c4ccc(F)cc4)nc3c2)cc1,0%
23,CC(=O)C1=C(c2ccccc2)S/C(=C2/C(=S)C(C)(C)N(C(C)=O)c3ccc(C)cc32)S1,50% (active)
24,COc1ccc(C(=O)Nc2ccc(Cc3ccncc3)cc2)cc1OC,6%
25,Cc1cccc(/C=N/NC(=O)c2ccccc2)c1,0%

row,Structure (SMILES),inhibition
1,Cc1ccc(-c2n[nH]c(=S)n2/N=C/c2ccc(O)cc2)cc1,9%
2,O=C1C(Cl)=CC(=NS(=O)(=O)c2ccccc2)C=C1Br,26%
3,Cc1cc2nc(-c3cccc(NC(=O)/C=C/c4ccco4)c3)oc2cc1C,12%
4,COC(=O)c1cccc(-c2ccc(/C=C3\C(=O)N(c4ccc(S(N)(=O)=O)cc4)N=C3C)o2)c1,28%
5,CCc1cc(=O)oc2c(C)c(OCc3ccc(Cl)cc3)ccc12,5%
6,COc1cc(Br)ccc1OCC(=O)N=Nc1c(O)n(C)c2c(C)cccc12,52% (active)
7,COc1ccc(N(CC(=O)NCc2ccccn2)S(=O)(=O)c2ccccc2[N+](=O)[O-])c(OC)c1,4%
8,CCC(=O)Nc1ccc(NC(=S)NC(=O)c2ccco2)cc1,0%
9,Cc1ccc2oc(-c3cc(NC(=O)c4ccc(I)cc4)ccc3O)nc2c1,10%
10,COc1ccc(C=Nc2ccc(C)c(F)c2)cc1OC,6%
11,O=[N+]([O-])c1ccc(N/N=C/c2ccc(Cl)c([N+](=O)[O-])c2)cc1,8%
12,CC(/C=C/c1ccccc1)=N/NS(C)(=O)=O,3%
13,CC(C)(C)N1C(=O)c2ccc(C(=O)c3ccc(C(=O)O)cc3)cc2C1=O,0%
14,Cc1cccc(-n2sc3c(c2=S)-c2ccccc2NC3(C)C)c1C,10%
15,C=CCN1C(=O)/C(=C\c2ccc(I)o2)C(=O)NC1=S,27%
16,O=C(Nc1ccc(-c2nc3cc(Cl)ccc3o2)cc1)c1sc2ccccc2c1Cl,41%
17,COc1ccc(CCNC(=O)COc2ccc(Br)cc2)cc1OC,1%
18,CCOc1ccc(-c2nc3cc(NC(=S)NC(=O)c4ccccc4C)ccc3o2)cc1,61% (active)
19,CC(=O)c1cccc(N/C=C\C(=O)c2ccc(Cl)c(Cl)c2)c1,10%
20,CC1=NN(c2ccccc2)C(=O)C1C(c1ccccc1)C(C#N)C#N (centres undefined),54% (active)
21,Cc1ccc(C(=O)Nc2ccc3nn(-c4ccc(Cl)cc4)nc3c2)cc1[N+](=O)[O-],51% (active)
22,CC(Oc1ccc(Br)cc1)C(=O)N/N=C/c1ccc(N(C)C)cc1 (centres undefined),8%
23,O=C(N/N=C/c1ccc(OC(=O)c2ccc(Br)cc2)cc1)c1cccc([N+](=O)[O-])c1,50% (active)
24,O=C(Cc1cccs1)Nc1ccc(/C=C/C(=O)c2ccccc2)cc1,8%
